Experimental data as given in PubChem BioAssay (NCATS).
Results filed as inconclusive are left out. Calls of active or inactive are those of the source. Unless noted, calls follow the shape of the dose curve; as a rule, active = well fitted curve in the direction sought with a large enough effect; inconclusive = small, poorly fitted or top-dose-only effect, or another doubt; inactive = no such curve, though single readings can be large; an effect the other way counts as inactive or inconclusive.

Key:
[1] = NFAT Signaling Pathway (AID 444; active = well fitted curve in either direction with a large enough effect, not every such curve was filed as active;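 also: carbachol stimulus at about its EC50 of 1 µM final; % is scaled to controls: 0 for no effect and ±100 for the full control effect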); conditions: Jurkat NFAT-bla M1, carbachol, beta-lactamase ratio, 5 h; at 38 µM (top of the series)
Method in brief: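 Jurkat cells with NFAT-driven β-lactamase reporter and co-expressed M1 receptor, stimulated with carbachol (final 1 uM, ~EC50), compound titration, 5 h at 37 °C. CCF4 loaded 1 h at RT; 460/530 nm ratio gave %activity and AC50.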

[2] = target: Glucocorticoid receptor (Homo sapiens) (UniProt P04150); experiment: GR-GFP Redistribution (AID 450;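 active = compounds whose dose series gives a full or clear partial fitted curve of increased nuclear translocation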; also: potency is read from the fitted curve at half-maximal effect); conditions: U2OS GR-GFP nuclear translocation, laser cytometry, 2 h
[3] = target: Glucocorticoid receptor (Homo sapiens) (UniProt P04150); experiment: GR-EFC Redistribution (AID 451; calls by dose curve; also: potency is read from the fitted curve at half-maximal effect); conditions: CHO-K1 GR-EFC translocation, beta-gal luminescence, 2 h
Method in brief: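 CHO-K1 cells expressing nuclear EA and GR-ED fragments of b-gal; compounds titrated up to 46 uM final, 2 h at 37 C. GR nuclear translocation read as complemented b-gal luminescence after 1 h RT detection.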

[4] = target: Mitogen-activated protein kinase 10 (Mus musculus) (UniProt Q61831); experiment: JNK3 AlphaScreen Assay (AID 530; active = well fitted curve in either direction with a large enough effect, not every such curve was filed as active;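 also: kinase came from lysate of stimulated human HepG2 cells; signal reports phosphorylation of biotinylated GST-cJun 1-79 at Ser73 with 10 µM ATP; % is scaled to controls: 0 for no effect and ±100 for the full control effect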)
Method in brief: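 HepG2 lysate (IL-1b/TNFa pre-activated) + biotin-GST-cJun 1-79 + anti-pSer73 cJun; cpd titration, 15 min RT; ATP 10 uM start; Tris pH 7.6, MgCl2, DTT, vanadate; beads in EDTA buffer; AlphaScreen.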

[5] = target: 3',5'-cyclic-AMP phosphodiesterase 4B (Homo sapiens) (UniProt Q07343); experiment: qHTS Assay for Inhibitors of PDE-IV (AID 607; active = well fitted activation curve with a large enough effect in the main read-out, with a control signal flat, not every such curve was filed as active; also: % of control where 0% means no effect)
Method in brief: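 Live HEK293 cells with a modified cyclic nucleotide-gated (CNG) channel report intracellular cAMP via membrane-potential dye fluorescence (ex 535/em 590 nm). Endogenous PDE-IV was targeted. Compounds were tested at up to 22.9 uM final; RO 20-1724 100 uM served as control.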

[6] = target: Guanine nucleotide-binding protein G(i) subunit alpha-1 (Homo sapiens) (UniProt P63096); experiment: qHTS Assay for Inhibitors of RGS12 GoLoco Motif Activity (Green Fluorophore) (AID 879);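 also: 0% = labeled peptide with Gαi1 and full inhibition = labeled peptide alone without protein; negative values mean loss of peptide binding seen as reduced polarization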
Method in brief: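 A drop in FITC polarization marked displacement of the FITC-tagged RGS12 GoLoco peptide (10 nM) from Gαi1 (50 nM). Compounds were incubated 10 min at room temperature in Tris pH 7.5 buffer containing 150 mM NaCl, 0.1 mM GDP and 0.05% NP40; unlabeled peptide titration served as control.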

[7] = target: Cytochrome P450 3A4 (Homo sapiens) (UniProt P08684); experiment: qHTS Assay for Activators of Cytochrome P450 3A4 (AID 885); also: nearly all actives have a fitted effect of over 65% in size
Method in brief: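 Using 20nM recombinant human CYP3A4 in potassium phosphate (200mM), substrate Luciferin-PPXE at 25uM, luminescent luciferin detection followed a 60-min RT NADPH reaction; data scaled to 57 uM ketoconazole.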

[8] = qHTS Assay for Identification of Small Molecule Antagonists for NFkB Signaling Pathway (AID 895; active = well fitted inhibition curve with a large enough effect in the signal ratio, with a control signal flat, not every such curve was filed as active; the % refers to the signal ratio; also: potency is read from the fitted curve at half-maximal effect)
Method in brief: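 ME-180 NFkB-bla cells (beta-lactamase under NFkB response element), plated overnight, treated with compound then 10 pM TNF alpha (about EC50) for 5 hrs at 37 C. LiveBLAzer FRET read at 460/530 nm emission, 405 nm excitation.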

[9] = qHTS Assay for Identification of Small Molecule Agonists for Thrombopoietin (TPO) Signaling Pathway (AID 917); also: % is scaled to controls: 0 for no effect and ±100 for the full control effect
Method in brief: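 Ba/F3 (mouse) + hTPO receptor + GpIIb-promoter luciferase; IL-3 withdrawn overnight; compound + 26 pM TPO (EC50), 24 hrs, 37 C, 5% CO2; Steadylite luminescence, 10 min RT.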

[10] = target: Pyruvate kinase (Leishmania mexicana) (UniProt Q27686); experiment: qHTS Validation Assay for Inhibitors of Leishmania Mexicana Pyruvate Kinase (AID 945);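 also: 0% = DMSO only neutral control wells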
Method in brief: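 LmPYK E451W 0.2 nM; 0.5 mM PEP, 0.1 mM ADP, 7 mM MgCl2, 50 mM KCl, imidazole pH 7.2, 0.01% Tween 20, 0.05% BSA; 1 h RT; PKLight luminescence; DMSO-normalized.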

[11] = target: Pyruvate kinase PKM (Homo sapiens) (UniProt P14618); experiment: qHTS Assay for Activators of Human Muscle Pyruvate Kinase (AID 954; active = well fitted curve in the direction sought with a large enough effect, not every such curve was filed as active;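 also: 0% = uninhibited enzyme and -100% = no enzyme or full thiadiazolimine inhibition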)
Method in brief: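 Screening used highly purified human pyruvate kinase M2 under submaximal activity, with PEP at its Km and ADP below Km. After an hour at room temperature, ATP was read by luciferase luminescence.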

[12] = target: Alpha-galactosidase (Coffea arabica) (UniProt Q42656); experiment: Counterscreen for Glucocerebrosidase Inhibitors: qHTS Assay for Coffee Bean alpha-Galactosidase at pH 4.5 (AID 957);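 also: plate controls were enzyme alone for no effect and no enzyme for full effect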
Method in brief: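 Fluorogenic read-out: 4-methylumbelliferone at Ex 365/Em 440 nm after NaOH/glycine stop (pH 10). Enzyme 2 nM, 4-MU-alpha-galactoside 80 uM, citrate buffer pH 4.5, 20 min RT; normalized to no-enzyme and enzyme controls.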

[13] = target: Alpha-galactosidase A (Homo sapiens) (UniProt P06280); experiment: Counterscreen for Glucocerebrosidase Inhibitors: qHTS Assay for Human alpha-Galactosidase at pH 4.5 (AID 992); also: 0% is about no effect
Method in brief: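 Each compound is preincubated briefly with 2 nM enzyme before substrate addition (80 uM); plates then sit 20 min at ambient temperature, are quenched with 1M NaOH/1M glycine, and read fluorometrically.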

[14] = target: alpha-glucosidase (Oryza sativa, rice) (UniProt Q653V4); experiment: Counterscreen for Glucocerebrosidase Inhibitors: qHTS Assay for Rice alpha-Glucosidase at pH 5.0 (AID 997);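 also: 0% = full activity with enzyme and -100% = basal without enzyme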
Method in brief: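 Endpoint fluorogenic assay at pH 5.0: compounds (0.7 nM to 77 uM) titrated against 4 nM rice enzyme and 400 uM 4-MU-alpha-glucoside for 20 min at room temperature; NaOH/glycine stop, read ex 365/em 440 nm, Hill-fitted AC50.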

[15] = target: Alpha-galactosidase (Coffea arabica) (UniProt Q42656); experiment: Counterscreen for Glucocerebrosidase Inhibitors: qHTS Assay for Coffee Bean alpha-Galactosidase at pH 5.9 (AID 998);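 also: plate controls were uninhibited enzyme for no effect and no-enzyme basal signal for full effect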
Method in brief: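 Enzyme 2 nM + cpd (0.7 nM–77 uM titration) + 4-MU-alpha-Gal 80 uM, pH 5.9 citrate/Tween-20, RT 20 min, NaOH/glycine stop pH 10, fluor 365/440. Normalized to no-enzyme and full-activity controls; Hill-fit AC50.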

[16] = target: DNA repair nuclease/redox regulator APEX1 (Homo sapiens) (UniProt P27695); experiment: qHTS Validation Assay for Inhibitors of the Human Apurinic/apyrimidinic Endonuclease 1 (APE1) (AID 1705; also: potency is read from the fitted curve at half-maximal effect)
Method in brief: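 Read-out: TAMRA fluorescence (525 nm ex, 598 nm em) from cleavage of a quenched THF abasic-site duplex, 50 nM final; activity taken as intensity change between third and first of three reads 60 s apart.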

[17] = qHTS for differential inhibitors of proliferation of Plasmodium falciparum line 7G8 (AID 1815);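 also: potency is read from the fitted curve at half-maximal effect; parasite growth measured after three days of incubation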
[18] = qHTS for differential inhibitors of proliferation of Plasmodium falciparum line GB4 (AID 1816); conditions: Potency: Plasmodium falciparum GB4 proliferation inhibition;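 also: potency is read from the fitted curve at half-maximal effect; parasite growth measured after 72 h incubation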
[19] = qHTS for differential inhibitors of proliferation of Plasmodium falciparum line 3D7 (AID 1876); also: potency is read from the fitted curve at half-maximal effect
[20] = qHTS for differential inhibitors of proliferation of Plasmodium falciparum line W2 (AID 1883); conditions: Potency: Plasmodium falciparum W2 proliferation inhibition;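 also: potency is read from the fitted curve at half-maximal effect; parasites grown with compound for 72 h before lysis and staining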
[21] = qHTS for differential inhibitors of proliferation of Plasmodium falciparum line HB3 (AID 1886); conditions: Potency: Plasmodium falciparum HB3 proliferation inhibition;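 also: potency is read from the fitted curve at half-maximal effect; parasites grown with compound for 72 h before SYBR Green readout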
[22] = target: ATP-dependent DNA helicase Q1 (Homo sapiens) (UniProt P46063); experiment: qHTS Validation Assay for Inhibitors of RecQ-Like Dna Helicase 1 (RECQ1) (AID 2353);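 also: plate controls were DMSO vehicle for no effect and enzyme-free control for full effect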
Method in brief: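 RECQ1T1 50 nM; forked duplex (20 bp + 30-nt ss tails) 200 nM, ATP 2 mM final; pH 8.0, 2 mM MgCl2, 2.5 ug/ml poly(dI-dC); 15 min compound preincubation; discontinuous kinetic read over 2 h at RT.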

[23] = Validation screen for inhibitors of Lassa infection (AID 463096; calls by dose curve; also: % is scaled to controls: 0 for no effect and ±100 for the full control effect)
[24] = Quantitative high throughput screen for delayed death inhibitors of the malarial parasite plastid, 96 hour incubation (AID 488745);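 also: luciferase-expressing P. falciparum in erythrocytes at 2% hematocrit and 0.1% parasitemia; % is scaled to controls: 0 for no effect and ±100 for the full control effect; nearly all actives have a fitted effect of over 70% in size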
Method in brief: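 Luciferase-expressing P. falciparum, infected RBCs 2% Hct/0.1% parasitemia (final); 96 h cpd exposure, 37 C, 5% CO2; RPMI 1640 + 0.5% Albumax, bicarbonate, gentamycin. Readout: luminescence loss = growth inhibition.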

[25] = target: M-phase phosphoprotein 8 (Homo sapiens) (UniProt Q99549); experiment: qHTS Validation Assay for Inhibitors for MPP8 Chromodomain Interactions with Methylated Histone Tails (AID 488949);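 also: AlphaScreen signal from MPP8 chromodomain bound to biotinylated H3K9me3 peptide; top concentration of the series differs between compounds; % is scaled to controls: 0 for no effect and ±100 for the full control effect; nearly all actives have a fitted effect of over 55% in size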
Method in brief: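 AlphaScreen read-out: streptavidin donor and nickel chelate acceptor beads (final 10 ug/mL), 30 min in the dark at RT. Complex of 50 nM MPP8 and 50 nM b-H3(1-18)K9me3 peptide had been exposed to compounds for 30 min beforehand.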

[26] = target: Thyrotropin receptor (Homo sapiens) (UniProt P16473); experiment: qHTS Assay for Antagonists of the Thyroid Stimulating Hormone Receptor (AID 488980); also: 0% is about no effect
Method in brief: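 TSHR-HEK293 cells; 70 uM RO 20-1724 PDE inhibitor; compound + EC80 TSH (4 nM final); anti-cAMP cryptate antibody/cAMP-d2 in lysis buffer, 30 min RT; HTRF 665/620 nm read.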

[27] = target: Thyrotropin-releasing hormone receptor (Homo sapiens) (UniProt P34981); experiment: qHTS for Small Molecule Agonists and Allosteric Enhancers of Human TRH Receptor: Validation Screen for Agonists (AID 493127;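 active = calcium activation more than 3 SD above the typical response in the agonist read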;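 also: intracellular calcium rise by fluo-8 fluorescence before TRH EC20 addition; 0% is about no effect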); conditions: TRH receptor agonist cell assay; at 2 µM; active compounds read high
Method in brief: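 Read-out: intracellular calcium release measured kinetically by FDSS (fluo-8, ex 480/em 530 nm), 1 reading/s after a 10-cycle baseline. TRHR cells, 2000/well, cultured 18 h at 33.5C, dye-loaded at room temp. Compound-evoked positive calcium signal flags agonists.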

[28] = target: Galactokinase (Homo sapiens) (UniProt P51570); experiment: qHTS Validation Assay for Inhibitors of Human Galactokinase (GALK) (AID 493189); also: 0% is about no effect
Method in brief: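 Luminescence from leftover ATP (Kinase-Glo Plus, 10 min) served as read-out after a 1 h room-temperature reaction of 5 nM GALK, 100 uM galactose and 35 uM ATP at pH8.0.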

[29] = Validation screen for small molecules that induce DNA re-replication in SW480 colon adenocarcinoma cells (AID 504364); also: 0% is about no effect
Method in brief: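 Read-out: total Hoechst intensity of nuclei by fluorescence scanning imager; hits raise the fraction of nuclei with elevated DNA content. Cells received compound for 48 hr at 37 C before a 40 min stain.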

[30] = target: Voltage-gated inwardly rectifying potassium channel KCNH2 (Homo sapiens) (UniProt Q12809); experiment: qHTS Assay for Small Molecule Inhibitors of the Human hERG Channel Activity (AID 588834);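 also: top concentration of the series differs between compounds; % is scaled to controls: 0 for no effect and ±100 for the full control effect; lower thallium flux fluorescence means stronger hERG block; nearly all actives have a fitted effect of over 50% in size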
Method in brief: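 Thallium-flux (FluxOR) read-out on FDSS: fluorescence read 10 s before and 2 min after stimulation buffer. hERG-BacMam-transduced U2OS cells, compound exposure about 10 min. AC50 by standard Hill equation.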

[31] = Primary qHTS for small molecule stabilizers of the endoplasmic reticulum resident proteome: Secreted ER Calcium Modulated Protein (SERCaMP) assay (AID 1508630); also: % is scaled to controls: 0 for no effect and ±100 for the full control effect
Method in brief: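 The SH-SY5Y reporter protocol was run at 3 concentrations up to 38.3 uM (primary) or 11 concentrations (follow-up): 16 h compound, 100 nM thapsigargin for 4 h, then extracellular luciferase luminescence.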

Alpha-galactosidase (Coffea arabica), sequence (Q42656 whole entry, looked up): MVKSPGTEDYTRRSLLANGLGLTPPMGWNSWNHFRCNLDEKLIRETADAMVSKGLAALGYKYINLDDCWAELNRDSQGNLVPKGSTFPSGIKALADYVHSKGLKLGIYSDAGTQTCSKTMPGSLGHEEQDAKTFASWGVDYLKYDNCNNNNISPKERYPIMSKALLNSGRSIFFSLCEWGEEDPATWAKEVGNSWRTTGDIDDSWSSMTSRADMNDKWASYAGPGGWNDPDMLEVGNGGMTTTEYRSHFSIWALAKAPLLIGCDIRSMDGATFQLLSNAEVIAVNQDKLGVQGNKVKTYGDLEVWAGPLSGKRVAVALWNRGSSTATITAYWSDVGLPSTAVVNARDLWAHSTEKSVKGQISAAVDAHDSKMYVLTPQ
Glucocorticoid receptor (Homo sapiens), sequence (P04150 whole entry, looked up, the tested form may be a part): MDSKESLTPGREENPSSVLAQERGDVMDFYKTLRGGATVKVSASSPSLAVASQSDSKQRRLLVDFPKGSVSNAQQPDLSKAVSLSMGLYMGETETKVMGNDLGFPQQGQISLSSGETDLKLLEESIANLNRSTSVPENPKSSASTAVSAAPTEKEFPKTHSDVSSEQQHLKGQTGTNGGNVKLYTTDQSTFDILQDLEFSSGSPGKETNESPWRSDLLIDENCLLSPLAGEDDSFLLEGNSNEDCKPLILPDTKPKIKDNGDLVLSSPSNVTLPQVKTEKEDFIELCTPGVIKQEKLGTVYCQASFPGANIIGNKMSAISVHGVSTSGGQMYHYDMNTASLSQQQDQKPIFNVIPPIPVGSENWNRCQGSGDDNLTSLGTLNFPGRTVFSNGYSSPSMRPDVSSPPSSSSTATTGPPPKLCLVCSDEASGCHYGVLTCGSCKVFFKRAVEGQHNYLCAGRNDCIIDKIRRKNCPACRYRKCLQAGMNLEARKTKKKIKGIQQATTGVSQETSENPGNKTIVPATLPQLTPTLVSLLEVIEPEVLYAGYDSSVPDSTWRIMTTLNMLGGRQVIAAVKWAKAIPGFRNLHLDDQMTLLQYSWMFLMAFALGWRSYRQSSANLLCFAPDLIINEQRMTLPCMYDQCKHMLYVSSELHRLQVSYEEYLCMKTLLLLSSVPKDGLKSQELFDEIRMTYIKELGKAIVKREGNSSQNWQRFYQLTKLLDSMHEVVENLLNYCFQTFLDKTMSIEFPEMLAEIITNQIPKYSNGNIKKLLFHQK
3',5'-cyclic-AMP phosphodiesterase 4B (Homo sapiens), sequence (Q07343 whole entry, looked up): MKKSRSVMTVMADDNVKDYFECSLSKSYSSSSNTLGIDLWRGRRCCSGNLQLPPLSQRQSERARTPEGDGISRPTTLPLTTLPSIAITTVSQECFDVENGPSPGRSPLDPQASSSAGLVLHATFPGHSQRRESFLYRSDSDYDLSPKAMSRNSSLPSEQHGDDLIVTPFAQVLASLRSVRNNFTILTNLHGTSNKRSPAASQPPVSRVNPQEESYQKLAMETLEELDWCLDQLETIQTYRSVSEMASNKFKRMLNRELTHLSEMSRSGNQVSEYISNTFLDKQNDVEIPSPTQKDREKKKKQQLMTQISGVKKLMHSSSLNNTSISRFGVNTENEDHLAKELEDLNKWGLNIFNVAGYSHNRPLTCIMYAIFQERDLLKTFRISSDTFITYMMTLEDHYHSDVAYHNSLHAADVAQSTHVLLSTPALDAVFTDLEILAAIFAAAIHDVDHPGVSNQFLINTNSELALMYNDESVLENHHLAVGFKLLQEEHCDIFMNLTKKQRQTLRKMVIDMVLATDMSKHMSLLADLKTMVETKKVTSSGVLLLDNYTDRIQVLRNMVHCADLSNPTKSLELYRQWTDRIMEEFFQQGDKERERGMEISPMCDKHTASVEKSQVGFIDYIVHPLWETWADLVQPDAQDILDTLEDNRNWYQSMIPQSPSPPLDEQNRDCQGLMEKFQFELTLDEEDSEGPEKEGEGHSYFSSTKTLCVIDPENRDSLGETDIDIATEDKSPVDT
Thyrotropin receptor (Homo sapiens), sequence (P16473 whole entry, looked up): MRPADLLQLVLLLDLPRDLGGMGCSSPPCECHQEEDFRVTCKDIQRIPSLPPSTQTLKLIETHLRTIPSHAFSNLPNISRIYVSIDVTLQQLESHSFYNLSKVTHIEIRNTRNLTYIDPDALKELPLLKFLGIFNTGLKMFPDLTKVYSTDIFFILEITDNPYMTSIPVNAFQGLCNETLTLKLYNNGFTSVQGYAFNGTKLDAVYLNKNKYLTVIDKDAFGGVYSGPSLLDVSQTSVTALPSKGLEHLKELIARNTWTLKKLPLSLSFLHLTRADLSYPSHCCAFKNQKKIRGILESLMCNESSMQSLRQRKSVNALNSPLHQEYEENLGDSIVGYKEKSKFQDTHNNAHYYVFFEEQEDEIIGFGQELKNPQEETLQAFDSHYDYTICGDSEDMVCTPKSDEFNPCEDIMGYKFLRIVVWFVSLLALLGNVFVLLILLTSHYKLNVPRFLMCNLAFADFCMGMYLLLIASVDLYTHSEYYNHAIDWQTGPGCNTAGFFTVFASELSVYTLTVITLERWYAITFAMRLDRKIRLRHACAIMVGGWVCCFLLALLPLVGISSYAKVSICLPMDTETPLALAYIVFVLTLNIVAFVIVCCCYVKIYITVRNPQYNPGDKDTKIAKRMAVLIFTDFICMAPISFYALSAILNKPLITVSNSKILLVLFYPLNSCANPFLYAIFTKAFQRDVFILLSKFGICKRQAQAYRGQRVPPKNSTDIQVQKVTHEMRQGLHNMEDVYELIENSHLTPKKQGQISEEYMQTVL
Pyruvate kinase (Leishmania mexicana), sequence (Q27686 2-499 E452W): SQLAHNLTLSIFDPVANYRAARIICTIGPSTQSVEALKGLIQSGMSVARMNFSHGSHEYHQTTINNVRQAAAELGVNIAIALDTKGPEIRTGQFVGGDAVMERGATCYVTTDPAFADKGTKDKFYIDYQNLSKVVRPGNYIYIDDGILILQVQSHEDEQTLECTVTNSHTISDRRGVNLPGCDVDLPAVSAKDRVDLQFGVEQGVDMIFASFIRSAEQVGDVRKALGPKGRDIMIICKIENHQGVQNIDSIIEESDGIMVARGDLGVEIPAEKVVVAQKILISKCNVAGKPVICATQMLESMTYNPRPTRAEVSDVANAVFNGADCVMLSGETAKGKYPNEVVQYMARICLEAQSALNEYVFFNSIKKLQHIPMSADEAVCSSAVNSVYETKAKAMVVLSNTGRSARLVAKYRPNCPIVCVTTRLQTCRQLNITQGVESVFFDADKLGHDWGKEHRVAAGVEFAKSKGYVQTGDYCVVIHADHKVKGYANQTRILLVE
Voltage-gated inwardly rectifying potassium channel KCNH2 (Homo sapiens), sequence (Q12809 whole entry, looked up): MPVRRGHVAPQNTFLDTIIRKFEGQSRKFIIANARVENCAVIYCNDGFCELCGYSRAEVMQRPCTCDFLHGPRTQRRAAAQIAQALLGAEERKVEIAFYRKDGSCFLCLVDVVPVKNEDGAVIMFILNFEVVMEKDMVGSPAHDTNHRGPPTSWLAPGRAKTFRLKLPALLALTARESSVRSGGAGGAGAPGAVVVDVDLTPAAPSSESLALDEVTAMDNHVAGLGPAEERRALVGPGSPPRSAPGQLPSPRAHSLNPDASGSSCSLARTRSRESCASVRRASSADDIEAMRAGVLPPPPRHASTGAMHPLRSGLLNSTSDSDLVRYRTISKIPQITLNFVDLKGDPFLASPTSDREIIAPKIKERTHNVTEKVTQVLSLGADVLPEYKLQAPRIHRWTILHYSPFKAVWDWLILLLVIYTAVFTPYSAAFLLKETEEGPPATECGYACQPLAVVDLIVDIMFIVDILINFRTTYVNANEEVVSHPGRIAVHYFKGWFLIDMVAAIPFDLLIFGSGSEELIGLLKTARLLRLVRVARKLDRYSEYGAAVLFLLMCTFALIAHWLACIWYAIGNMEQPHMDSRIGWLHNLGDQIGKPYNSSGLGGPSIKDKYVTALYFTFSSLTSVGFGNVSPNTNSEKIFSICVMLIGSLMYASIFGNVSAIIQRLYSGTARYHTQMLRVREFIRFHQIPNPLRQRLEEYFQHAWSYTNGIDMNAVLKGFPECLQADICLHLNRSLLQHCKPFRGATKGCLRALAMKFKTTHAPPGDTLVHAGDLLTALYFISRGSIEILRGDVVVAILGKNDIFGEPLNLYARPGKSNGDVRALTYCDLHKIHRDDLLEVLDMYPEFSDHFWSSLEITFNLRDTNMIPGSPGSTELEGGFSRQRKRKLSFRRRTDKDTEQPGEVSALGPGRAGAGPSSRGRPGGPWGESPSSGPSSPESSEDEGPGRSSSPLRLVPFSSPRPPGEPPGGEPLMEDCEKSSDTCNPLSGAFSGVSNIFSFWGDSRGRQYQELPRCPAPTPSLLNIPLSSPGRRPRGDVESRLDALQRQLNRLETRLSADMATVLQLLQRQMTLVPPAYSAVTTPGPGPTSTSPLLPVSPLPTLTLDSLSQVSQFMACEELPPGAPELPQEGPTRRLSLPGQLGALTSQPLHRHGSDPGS
DNA repair nuclease/redox regulator APEX1 (Homo sapiens), sequence (P27695 whole entry, looked up): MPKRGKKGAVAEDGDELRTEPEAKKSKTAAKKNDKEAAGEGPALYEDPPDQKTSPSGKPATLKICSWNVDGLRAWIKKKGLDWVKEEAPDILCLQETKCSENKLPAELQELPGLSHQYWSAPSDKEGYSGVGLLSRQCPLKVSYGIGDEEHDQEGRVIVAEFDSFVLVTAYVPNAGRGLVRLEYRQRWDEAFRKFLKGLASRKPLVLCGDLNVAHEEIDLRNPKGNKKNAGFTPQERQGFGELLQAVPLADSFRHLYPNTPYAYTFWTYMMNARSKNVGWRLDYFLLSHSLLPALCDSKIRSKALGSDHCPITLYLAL
Guanine nucleotide-binding protein G(i) subunit alpha-1 (Homo sapiens), sequence (P63096 whole entry, looked up): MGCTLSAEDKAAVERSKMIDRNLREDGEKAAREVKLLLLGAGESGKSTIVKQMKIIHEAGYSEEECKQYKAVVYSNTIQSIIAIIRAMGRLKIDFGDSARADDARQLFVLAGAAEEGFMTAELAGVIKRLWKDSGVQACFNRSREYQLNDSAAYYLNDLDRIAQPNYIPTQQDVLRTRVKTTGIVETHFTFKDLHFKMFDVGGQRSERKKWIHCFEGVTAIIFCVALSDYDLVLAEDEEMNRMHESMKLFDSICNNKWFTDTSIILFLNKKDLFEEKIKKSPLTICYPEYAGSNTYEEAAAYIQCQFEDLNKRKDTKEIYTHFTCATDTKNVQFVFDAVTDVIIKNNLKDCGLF

CCc1c(C(=O)OC)ncc2[nH]c3cc(OC)c(OC)cc3c12
inactive: activity change, negative = inhibition [1] -26.6% | Potency [2] > 46 µM | Potency [3] > 46 µM | outcome [4] | Potency [5] | outcome [6] | Potency [7] | outcome [9] | Potency [10] | outcome [11] | outcome [12] | outcome [13] | outcome [14] | outcome [15] | outcome [22] | Potency [23] | Potency [24] | Potency [25] | outcome [26] | activation [27] 0.312% | outcome [28] | outcome [29] | Potency [30] | outcome [31]
active: Potency [8] 5.62 µM | Potency [16] 6.31 µM | Potency [17] 7.94 µM | Potency [18] 12.6 µM | Potency [19] 12.6 µM | Potency [20] 7.94 µM | Potency [21] 10 µM
